PubChem BioAssay
“And” between values parts separate entries of the source, which are not always exact repeats. Equal entries are not always repeated. Records with an inconclusive call do not appear. The source made the active and inactive calls.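 The calls were made as follows, unless noted: active = compounds whose cell count with miR-34 switched on is under 0.7 times the count with it off; inactive = the rest.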

Legend:
[1] = hESC survival regulators, cell-based (AID 493140; call rule not given here;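 also: cells exposed to compounds for four days before counting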); details: human embryonic stem cell survival screen; stronger effect = higher value
[2] = liver-stage malaria parasite growth inhibition, primary screen, cell-based, HepG2, luciferase luminescence, HepG2 viability (AID 624349; in the data active = parasite load remaining mostly below about 12%, no sharp cut-off; inactive = mostly above about 10%;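 also: 100% = mean of DMSO negative control wells on the same plate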); details: P. berghei liver stage in HepG2, luciferase luminescence, concentration not given here; parasite load remaining: stronger effect = lower value; viability: measured here: HepG2 viability without parasites
[3] = sensitizers of A549 cells to miR-34 induction, primary screen, imaging, A549 dox-inducible miR-34, nuclei and caspase counts (AID 1347080); details: A549 miR-34 inducible, Hoechst nuclei count, 48 h
[4] = target: ATP-dependent translocase ABCB1 (Homo sapiens) (UniProt P08183); assay: MDR1 (ABCB1) efflux transporter inhibition, cell-based (AID 377; in the data active = fluorescence slope change above about 50%); details: MDR1-expressing cells, fluorescent substrate accumulation slope; stronger effect = higher value; concentration not given here
[5] = viability rescue of complex I mutant cybrids, primary screen, cell-based, galactose medium, ATP luminescence (AID 1645843;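 active = z-score of at least 1.8 in each of two replicates, scored against plate mean and spread of sample wells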;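 also: positive z means more ATP and so rescue of galactose-driven cybrid death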); details: complex I mutant cybrid cells, 72 h, stronger effect = higher value
[6] = circadian clock period modulators, cell-based, LOPAC library, luminescence reporter (AID 2774; call rule not given here;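 also: values are relative to mean of DMSO wells on each plate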); details: circadian reporter cells, at 7 µM, actives lie on both sides
[7] = measured here: relative caspase fold change +Dox/-Dox
[8] = measured here: total cells with miR-34 induction, stronger effect = lower value
[9] = measured here: total cells without miR-34 induction
[10] = stronger effect = lower value, cell number ratio, induced over uninduced

Chain of ATP-dependent translocase ABCB1 (Homo sapiens) (P08183 whole entry, looked up): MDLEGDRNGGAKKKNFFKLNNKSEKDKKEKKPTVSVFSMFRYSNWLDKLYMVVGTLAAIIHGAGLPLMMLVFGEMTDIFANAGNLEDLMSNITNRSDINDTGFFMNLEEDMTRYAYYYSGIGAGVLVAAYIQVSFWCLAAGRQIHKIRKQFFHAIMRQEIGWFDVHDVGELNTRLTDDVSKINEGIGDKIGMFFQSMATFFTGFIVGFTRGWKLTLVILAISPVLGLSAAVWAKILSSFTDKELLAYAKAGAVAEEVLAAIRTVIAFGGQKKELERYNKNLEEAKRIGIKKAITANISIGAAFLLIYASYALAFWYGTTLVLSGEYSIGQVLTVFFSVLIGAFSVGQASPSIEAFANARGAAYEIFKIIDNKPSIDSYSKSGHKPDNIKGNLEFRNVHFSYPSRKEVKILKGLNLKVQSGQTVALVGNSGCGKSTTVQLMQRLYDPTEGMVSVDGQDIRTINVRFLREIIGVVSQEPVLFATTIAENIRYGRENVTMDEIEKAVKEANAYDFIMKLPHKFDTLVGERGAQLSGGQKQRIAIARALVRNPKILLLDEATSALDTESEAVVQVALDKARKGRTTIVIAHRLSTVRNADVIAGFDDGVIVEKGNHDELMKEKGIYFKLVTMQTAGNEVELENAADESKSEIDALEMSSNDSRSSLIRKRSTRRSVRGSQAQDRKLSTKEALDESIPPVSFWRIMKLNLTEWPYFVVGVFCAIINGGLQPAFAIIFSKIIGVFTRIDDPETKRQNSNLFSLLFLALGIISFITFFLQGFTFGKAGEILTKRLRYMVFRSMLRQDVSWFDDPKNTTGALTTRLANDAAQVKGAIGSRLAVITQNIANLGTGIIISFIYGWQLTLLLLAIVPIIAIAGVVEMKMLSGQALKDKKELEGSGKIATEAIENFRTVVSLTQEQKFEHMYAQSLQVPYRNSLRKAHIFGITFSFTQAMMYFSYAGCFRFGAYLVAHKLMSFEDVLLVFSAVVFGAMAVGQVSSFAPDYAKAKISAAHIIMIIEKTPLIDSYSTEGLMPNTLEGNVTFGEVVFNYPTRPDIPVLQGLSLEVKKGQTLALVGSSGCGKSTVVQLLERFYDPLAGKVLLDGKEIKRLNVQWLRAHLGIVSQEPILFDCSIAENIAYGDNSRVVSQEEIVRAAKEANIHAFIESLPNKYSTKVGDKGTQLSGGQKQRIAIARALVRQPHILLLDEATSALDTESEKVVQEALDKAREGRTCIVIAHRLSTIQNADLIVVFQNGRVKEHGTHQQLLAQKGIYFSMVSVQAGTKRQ

SMILES	survival [1]	parasite load remaining [2]	viability [2]	fold change ([3]; stronger effect = lower value)	fold change [3, 7]	cell count [3, 8]	cell count [3, 9]	fold change [3, 10]	fluorescence slope change [4]	z-score [5]	period change [6]
CN1C(CC(O)c2ccccc2)CCCC1CC(O)c1ccccc1 (centres undefined)	5.42 (inactive)	93.7% (inactive) and 75.5% (inactive)	96.2% and 77.8%	0.827 (inactive)	1.06	8680	10500	–	–	–	–
CCCCC/C=C\C/C=C\C/C=C\C/C=C\CCCC(=O)NCCc1ccc(O)c(O)c1	69.6 (inactive)	–	–	–	1.09	5250	5510	0.953 (inactive)	–	–	–
C/C=C1/C[N+]2(C)CCC34C(=C(C=O)[C@H]1C[C@@H]32)Nc1ccccc14 (some centres undefined)	3.83 (inactive)	95% (inactive)	101%	0.931 (inactive)	1.21	8700	9340	–	21.2% (inactive)	–	–
C[C@]12CCC3C4CCC(=O)C=C4CCC3C1CCC2O (some centres undefined)	–	–	–	0.894 (inactive)	1.48	7980	8920	–	–	-0.31 (inactive)	–
CCCCCCCCCCCCCCCCOC[C@H](COP(=O)([O-])OCC[N+](C)(C)C)OC(C)=O	57.8 (inactive)	–	–	0.933 (inactive) and 0.881 (inactive)	1.16 and 1.84	5630 and 5430	6040 and 6160	–	–	–	–
CC1=CC(=O)C2=C(C)C[C@H](O)[C@@H]3[C@H](OC(=O)[C@H]3C)[C@@H]12	7.92 (inactive)	98.5% (inactive)	100%	0.829 (inactive)	1.6	8050	9720	–	–	–	–
CC(C)C[C@H]1C(=O)N2CCC[C@H]2[C@]2(O)O[C@](NC(=O)[C@@H]3C=C4c5cccc6[nH]cc(c56)C[C@H]4N(C)C3)(C(C)C)C(=O)N12	9.42 (inactive)	59.7% (inactive)	94.6%	0.917 (inactive)	1.12	7540	8220	–	95.9% (active)	–	–
CNC1CC(c2ccc(Cl)c(Cl)c2)c2ccccc21 (centres undefined)	–	–	–	–	1.45	5010	5240	0.956 (inactive)	–	-1.44 (inactive)	–
C[C@@H]1NCCc2cc(O)c(O)cc21	6 (inactive)	75.9% (inactive) and 47.5% (inactive)	120% and 73.8%	–	1.51	8760	10400	0.841 (inactive)	-10.9% (inactive)	–	–
Nc1cc2c(ncn2CCOCP(=O)(O)O)c(=O)[nH]1	–	–	–	1.06 (inactive)	1.02	3380	3200	–	–	-0.655 (inactive)	–
C[C@]12CC(=CO)C(=O)CC1CCC1C2CC[C@@]2(C)C1CC[C@]2(C)O (some centres undefined)	–	–	–	0.96 (inactive)	2.87	9400	9790	–	–	-1.14 (inactive)	–
CNCC(O)c1ccc(O)c(OC)c1 (centres undefined)	30.2 (inactive)	40.2% (inactive) and 98.3% (inactive)	47.9% and 90.3%	–	1.46	8830	9760	0.905 (inactive)	189% (active)	–	–
COc1ccc2[nH]c3c(c2c1)CCN=C3C	10.2 (inactive)	105% (inactive) and 62.3% (inactive)	98.5% and 75.1%	0.83 (inactive)	1.33	7960	9590	–	83.4% (active)	–	–
C[C@]12CCC(=O)C=C1CCC1C2CC[C@@]2(C)C1CC[C@]2(C)O (some centres undefined)	–	–	–	1.16 (inactive)	0.795	2670	2300	–	–	-1.03 (inactive)	–
O=C1C=C2C=C[C@@H]3CC2(O1)[C@H]1CCCCN31	2.33 (inactive)	0.53% (active)	98.2%	0.999 (inactive)	0.949	2810	2810	–	28.7% (inactive)	–	–
Oc1cc2c(cc1O)C1c3ccccc3CNC1CC2 (centres undefined)	–	–	–	–	2.62	9630	10900	0.881 (inactive)	–	-1.86 (inactive)	–
COC1=C[C@@H]2C3=C([C@@H]2C1=O)[C@@H](NC(C)=O)CCc1cc(OC)c(OC)c(OC)c13	–	62.8% (inactive)	107%	–	1.41	9450	10900	0.865 (inactive)	70.2% (active)	–	–
COC1=CC(=O)O[C@@H](/C=C/c2ccccc2)C1	16.6 (inactive)	26.1% (inactive) and 89.1% (inactive)	46.2% and 90.2%	0.899 (inactive)	1.34	8920	9920	–	–	–	–
C[C@]12CCC(O)CC1=CCC1C2CC[C@]2(C)C(=O)CCC12 (some centres undefined)	–	–	–	1.16 (inactive)	1.21	7950	6860	–	–	-0.11 (inactive)	–
CN1CCC(c2ccc(F)cc2)C(COc2ccc3c(c2)OCO3)C1 (centres undefined)	–	–	–	–	1.59	7350	8110	0.906 (inactive)	–	-1.4 (inactive)	–
NC(Cn1oc(=O)[nH]c1=O)C(=O)O (centres undefined)	–	–	–	0.991 (inactive)	0.896	10000	10100	–	–	0.64 (inactive)	-0.055 h (inactive)
C=C1C/C(=C/C)C(=O)O[C@@H]2CCN3CC=C(COC(=O)[C@]1(C)O)[C@H]23	10.6 (inactive)	91.1% (inactive) and 73.7% (inactive)	125% and 77.7%	0.88 (inactive)	1.73	9540	10800	–	–	–	–
